Data taken from the antibiotic and cytotoxicity screens of Wong et al. (2023).
In all, about 39,000 compounds went through this assay and about 3,300 (8.5%) were called active. Shown is part of a subset that was picked to be rich in actives.

These compounds were tested on HepG2 (assay: cytotoxicity call (relative viability < 0.9)). Details: 10 µM.
With `C[C@@H]1CN([C@H](C)CO)C(=O)CCCn2cc(nn2)CO[C@@H]1CN(C)C(=O)Nc1cccc(Oc2ccccn2)c1` the cytotoxicity call was “inactive”. For `O=c1nc[nH]c2c1ncn2[C@@H]1C[C@@H](O)[C@H](CO)O1`, the cytotoxicity call was “inactive”. With `COc1ccc2c3c([nH]c2c1)[C@@H](CO)N(C[C@]13CCN(CCc2ccccc2)CC1)C(=O)CN1CCOCC1` the cytotoxicity call was “inactive”. In the case of `CN1CCCN=C1C=Cc1cccc(O)c1.O=C(O)c1cc2ccccc2c(Cc2c(O)c(C(=O)O)cc3ccccc23)c1O`, the cytotoxicity call was “inactive”. For `O=C(C[C@H]1C[C@H]2c3cc(NS(=O)(=O)c4ccc(F)cc4)ccc3O[C@H]2[C@H](CO)O1)NCc1ccc(Oc2ccccc2)cc1`, the cytotoxicity call was “active”. For `CCO[C@@H]1OC(C(=O)N2CCN(Cc3ccccc3)CC2)=C[C@H](c2ccc(C(F)(F)F)cc2)[C@H]1CCCOC(=O)NCCCCCC(=O)NO`, the cytotoxicity call was “inactive”. `CN(C)CCC(c1ccccc1)c1ccccn1.O=C(O)C=CC(=O)O` (stereo unspecified) was tested, and the cytotoxicity call was “inactive”. In the case of `C[C@@H]1CN([C@@H](C)CO)S(=O)(=O)c2ccc(C#CC(C)(C)O)cc2O[C@H]1CN(C)C(=O)CN(C)C`, the cytotoxicity call was “inactive”. With `C[C@@H]1CN([C@@H](C)CO)C(=O)c2cc(NC(=O)NC3CCCCC3)ccc2O[C@@H](C)CCCCO[C@H]1CN(C)S(=O)(=O)c1cccs1` the cytotoxicity call was “inactive”. In the case of `CCS(=O)(=O)N1C[C@]2(C1)CN([C@@H](CO)c1[nH]c3cc(ccc3c12)OC)S(=O)(=O)c1cccc(c1)OC`, the cytotoxicity call was “inactive”. With `C[C@H](CO)N1C[C@H](C)[C@H](CN(C)C(=O)Nc2cccc3ccccc23)Oc2ncc(-c3ccc(F)cc3)cc2C1=O` the cytotoxicity call was “inactive”. `C[C@@H]1CN([C@@H](C)CO)C(=O)c2cc(/C=C/c3ccccc3)cnc2O[C@H]1CN(C)C(=O)C1CCOCC1` was tested, and the cytotoxicity call was “inactive”. For `COc1ccc(COCC23Oc4ccccc4[C@H]([C@H]2CO[Si](C)(C)C(C)(C)C)n2c(c4ccccc4c(-c4ccccc4)c2=O)N3C)cc1`, the cytotoxicity call was “active”. For `C[C@H](CO)N1C[C@H](C)[C@@H](CN(C)C(=O)Nc2cccc3ccccc23)OCCCC[C@H](C)Oc2ccc(NC(=O)Nc3ccccc3)cc2C1=O`, the cytotoxicity call was “inactive”. `CC1(C)OC2CC3C4CC(F)C5=CC(=O)C=CC5(C)C4C(O)CC3(C)C2(C(=O)CO)O1` (stereo unspecified) was tested, and the cytotoxicity call was “inactive”. For `COCC#Cc1ccc([C@H]2[C@@H](CO)N3C(=O)CN(C(=O)C4CCOCC4)C[C@@H]23)cc1`, the cytotoxicity call was “inactive”. `C[C@@H]1CCCCO[C@@H](CN(C)S(=O)(=O)c2cn(C)cn2)[C@H](C)CN([C@@H](C)CO)C(=O)c2cc(NS(=O)(=O)c3cn(C)cn3)ccc2O1` was tested, and the cytotoxicity call was “inactive”. `C[C@@H]1CN([C@H](C)CO)C(=O)Cc2cc(NC(=O)CCCCCC(=O)Nc3ccccc3N)ccc2O[C@@H]1CN(C)Cc1ccc(-c2ccccc2)cc1` was tested, and the cytotoxicity call was “active”. With `C[C@H](CO)N1C[C@H](C)[C@H](CN(C)Cc2ccc(-c3ccccc3)cc2)Oc2ccc(NC(=O)C3CCCCC3)cc2C1=O` the cytotoxicity call was “active”. `CCOc1ccc(Nc2c3ccccc3nc3ccccc23)cc1` was tested, and the cytotoxicity call was “active”. In the case of `C[C@H]1CCCCO[C@@H](CN(C)Cc2ccc3c(c2)OCO3)[C@@H](C)CN([C@@H](C)CO)C(=O)c2cc(NS(=O)(=O)c3ccccc3)ccc2O1`, the cytotoxicity call was “inactive”. `Cc1ccc(S(=O)(=O)Nc2ccc3c(c2)C(=O)N([C@@H](C)CO)C[C@@H](C)[C@@H](CN(C)C(=O)Nc2ccc4c(c2)OCO4)OCCCC[C@H](C)O3)cc1` was tested, and the cytotoxicity call was “inactive”. `NNC(=O)c1nnn(-c2nonc2N)c1CN1CCCCC1` was tested, and the cytotoxicity call was “inactive”. For `C[C@@H]1CCCCO[C@H](CN(C)S(=O)(=O)c2ccc(Cl)cc2)[C@@H](C)CN([C@H](C)CO)C(=O)c2cc(NC(=O)Nc3ccc(F)cc3)ccc2O1`, the cytotoxicity call was “inactive”. For `Cc1ccc(C(=O)N2c3ccccc3Sc3ccccc32)cc1`, the cytotoxicity call was “inactive”. `C[C@@H]1CN([C@@H](C)CO)S(=O)(=O)c2ccc(-c3ccc(C(=O)N(C)C)cc3)cc2O[C@@H]1CN(C)C(=O)C1CCOCC1` was tested, and the cytotoxicity call was “inactive”. With `COc1ccc(-c2coc3cc(O)ccc3c2=O)c(OC)c1OC` the cytotoxicity call was “inactive”. With `C[C@H](CO)N1C[C@H](C)[C@@H](CN(C)C(=O)Nc2ccccc2C(F)(F)F)OCc2ccccc2-c2c(n(C)c3ccccc23)C1=O` the cytotoxicity call was “active”. `Cc1cccc(C)c1NC(=O)C1CCCCN1C.Cl` (stereo unspecified) was tested, and the cytotoxicity call was “inactive”. For `COc1ccc(NC(=O)N(C)C[C@H]2Oc3c(NC(=O)c4cnccn4)cccc3C(=O)N([C@H](C)CO)C[C@@H]2C)cc1`, the cytotoxicity call was “inactive”. `C[C@H](CO)N1C[C@H](C)[C@@H](CN(C)C(=O)Nc2ccc(F)cc2)Oc2c(NC(=O)Nc3cccc4ccccc34)cccc2C1=O` was tested, and the cytotoxicity call was “inactive”. In the case of `Cl.Cl.N=C(N)N`, the cytotoxicity call was “inactive”. For `C[C@H](CO)N1C[C@H](C)[C@@H](CN(C)C(=O)Cc2ccccc2)OCCCC[C@H](C)Oc2ccc(NC(=O)Nc3ccc(F)cc3)cc2C1=O`, the cytotoxicity call was “inactive”. With `COc1cccc(-c2ccc3c(c2)O[C@H](CN(C)C(=O)C2CCOCC2)[C@@H](C)CN([C@H](C)CO)S3(=O)=O)c1` the cytotoxicity call was “inactive”. With `COc1cccc(-c2ccc3c(c2)O[C@H](CN(C)C(=O)C2CCC2)[C@H](C)CN([C@H](C)CO)S3(=O)=O)c1` the cytotoxicity call was “inactive”. `C[C@@H]1CCCCO[C@H](CN(C)CC2CCCCC2)[C@@H](C)CN([C@H](C)CO)C(=O)c2cc(NC(=O)Nc3ccc4c(c3)OCO4)ccc2O1` was tested, and the cytotoxicity call was “inactive”.
